Reference: PubChem BioAssay AID1851 (National Center for Advancing Translational Sciences (NCATS), 2009)
“And” between values parts separate entries of the source, which are not always exact repeats. Identical values can stand only once. The campaign covered roughly 16,000 compounds. About 2,600 (16%) were called active. About 20% were inconclusive and are not listed. The call rests on the fitted dose curve; in most records, active means well fitted curve in the direction sought with a large enough effect; inconclusive means small, poorly fitted or top-dose-only effect, or effect the other way; inactive means no such curve, though single readings can be large or run the other way. A selection follows.

Target: Cytochrome P450 2D6 (Homo sapiens) (UniProt P10635)
Assay: Cytochrome panel assay with activity outcomes
Conditions: recombinant CYP, pro-luciferin dealkylation, luminescence, p450-cyp2d6; series mostly up to 57.1 µM; activity, negative = inhibition: at the top concentration
On the % scale 0 is the no-effect control and ±100 the full control effect.

Sequence of Cytochrome P450 2D6 (Homo sapiens) (P10635 whole entry, looked up): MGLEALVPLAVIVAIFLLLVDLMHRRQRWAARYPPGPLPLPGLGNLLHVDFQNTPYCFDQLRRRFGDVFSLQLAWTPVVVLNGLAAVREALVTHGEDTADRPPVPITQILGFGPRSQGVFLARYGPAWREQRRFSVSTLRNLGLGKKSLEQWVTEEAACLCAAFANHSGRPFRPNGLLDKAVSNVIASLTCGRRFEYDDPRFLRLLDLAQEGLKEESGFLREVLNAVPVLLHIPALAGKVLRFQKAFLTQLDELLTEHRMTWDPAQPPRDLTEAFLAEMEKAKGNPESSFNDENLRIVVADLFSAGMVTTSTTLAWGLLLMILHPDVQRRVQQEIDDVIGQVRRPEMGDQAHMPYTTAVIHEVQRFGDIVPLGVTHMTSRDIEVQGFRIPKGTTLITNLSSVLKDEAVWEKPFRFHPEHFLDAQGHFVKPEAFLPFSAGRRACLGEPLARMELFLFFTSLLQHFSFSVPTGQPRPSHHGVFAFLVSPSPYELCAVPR

SMILES	activity, negative = inhibition	AC50
CCOc1ccc(CCNC(=O)C2CCN(S(=O)(=O)CC)CC2)cc1OCC	-2.78% (inactive)	–
CCOc1ccc(C(C)=O)cc1N1C(=O)C2C(C1=O)C1C=CC2C12CC2 (centres undefined)	-12.3% (inactive)	–
Cc1ccccc1Oc1ccc(-c2nc(N)nc(N)n2)cc1	-15.2% (inactive)	–
N#CCCn1c(=O)c(CCc2ccccc2)nc2cnc(Oc3cccc(Cl)c3)nc21	1.73% (inactive)	–
NS(=O)(=O)c1ccc(NCc2cnc3ccccc3n2)cc1	16.5% [at 11.4 µM] (inactive)	–
COc1ccc(C(=O)NCc2ccc(-c3nc4ccccc4s3)cc2)cc1	-11.6% (inactive)	–
Nc1ccc(C(=O)C[C@H](N)C(=O)O)cc1O	-0.576% [at 11.4 µM] (inactive)	–
COc1cc(Cl)c(CC(=O)c2c[nH]c3ccccc23)cc1OC	-18% [at 11.4 µM] (inactive)	–
CCn1nnnc1SCC(=O)NC1CCCC1	-28.2% (inactive)	–
Cn1cccc1C(=O)N1CCC2(CC1)CCN(c1ncccn1)CC2	-13.7% (inactive)	–
Cc1noc(C)c1C(=O)N1CCC2(CCCN(C(c3ccccc3)c3ccccc3)C2)CC1	–	2 µM (active)
O=C(c1csnn1)N1CCC2(CCN(Cc3nccs3)CC2)CC1	2.94% (inactive)	–
N#Cc1cccc(-c2nc3cnc(N4CCOCC4)nc3n(C3CC3)c2=O)c1	3.06% (inactive)	–
CCCCCCCCCCCC1=C(O)C(=O)C=C(O)C1=O	–	2 µM (active)
Cc1ccc(C(=O)N(CN2CCCC2=O)c2ccccc2)cc1C	-0.523% (inactive)	–
Cc1n[nH]c(C)c1S(=O)(=O)N1CCOCC1	13.9% (inactive)	–
Cc1cccc(-c2nc(CN3CCCC(C(=O)NC4CCCCC4)C3)c(C)o2)c1 (centres undefined)	–	4.47 µM (active)
Cn1nc(C(F)(F)F)c(/C=N/OC(=O)c2ccccc2Cl)c1SCc1ccc(Cl)cc1	-27.3% (inactive)	–
CCCC(=O)Nc1nnc(CCN2CCCCC2)s1	–	15.8 µM (active)
Clc1ccc2c(c1)N(CCCN1CCCC13CCCCC3)c1ccccc1S2	–	0.00794 µM (active)

SMILES	activity, negative = inhibition	AC50
Cc1ccc(S(=O)(=O)NC(=O)Nc2ncn[nH]2)cc1	4.38% [at 11.4 µM] (inactive)	–
O=C(Nc1ccccc1C(=O)NCC1CCCO1)c1ccc(Cl)cc1Cl (centres undefined)	-8.86% (inactive)	–
COc1ccc(-c2nc3cnc(Oc4cccc(Cl)c4)nc3n(C[C@H]3CCCO3)c2=O)cc1	5.96% (inactive)	–
COc1ccc(C(C)(C)C)cc1NC(=O)c1cncc(Br)c1	9.49% (inactive)	–
N#Cc1sc2nc(-c3cccs3)cc(-c3ccc(Cl)cc3)c2c1N	-1.86% (inactive)	–
Cc1nn(C)c(Cl)c1S(=O)(=O)N[C@@H](c1ccccc1)[C@]1(C)C[C@H]1[C@@H](C)C(=O)Nc1ccc2ccccc2c1	6.42% (inactive)	–
Cc1ccc(Nc2nc(-c3c(C)nc4ncccn34)cs2)cc1	–	12.6 µM (active)
Cn1c(=O)c(-c2ccc(Cl)cc2)nc2cnc(Nc3ccccc3)nc21	-3.12% (inactive)	–
COC(=O)CCC(=O)NNC(=O)c1ccc(Br)cc1	-11.4% (inactive)	–
CSc1nncc(/C(C)=N\Nc2ccccc2)n1	-6.12% (inactive)	–
CC(C)(C[C@@]1(C)NC(=O)NC1=O)OCc1ccccc1	1.81% [at 11.4 µM] (inactive)	–
CCOCC(=O)Nc1cc(C(=O)Nc2ccccc2)ccc1Cl	-22.9% (inactive)	–
Cc1nnc(NC(=O)c2oc3c(ccc4ccccc43)c2C)s1	4.25% (inactive)	–
COc1ccc(OC)c(N(CC(=O)N2CCc3ccccc3C2)S(C)(=O)=O)c1	11.7% (inactive)	–
CCOC(=O)c1c(C)[nH]c(C)c1C(=O)COC(=O)c1ccc(S(=O)(=O)N(CC)CC)cc1	–	28.2 µM (active)
CC(C)(CCc1nc2ccccc2[nH]1)C(=O)O	-1.31% [at 11.4 µM] (inactive)	–
CCC(c1nnnn1CC1CCCO1)N(CCN1CCOCC1)Cc1cc2cc(C)ccc2[nH]c1=O (centres undefined)	-8.76% (inactive)	–
Cc1noc(NS(=O)(=O)c2ccc(N/C=C\C(=O)c3ccc4c(c3)OCO4)cc2)c1C	-9.13% (inactive)	–
C=C(C)COc1ccc2c(c1)CCC1C2CC[C@]2(C)C(=O)/C(=N/O)CC12 (some centres undefined)	14.1% [at 11.4 µM] (inactive)	–
C[C@]1(O)CC[C@H]2[C@H]3CC=C4N5CCN=C5CC[C@@]4(C)[C@H]3CC[C@@]21C	-4.3% [at 11.4 µM] (inactive)	–

SMILES	activity, negative = inhibition	AC50
OCCNCCCOc1cccc(Cl)c1Cl	–	0.158 µM (active)
O=C1[C@H]2O[C@@H]2[C@@H](O)[C@H]2[C@H]1CCn1c(=O)n(Cc3cc4c(cc3Cl)OCO4)c(=O)n12	-11.5% [at 11.4 µM] (inactive)	–
O=[N+]([O-])c1ccc2c(c1)Cc1cc(N=Cc3ccc4c(c3)OCO4)ccc1-2	-11.6% [at 11.4 µM] (inactive)	–
Cc1nc(-c2cccc(NC(=O)c3cc4cc(Br)ccc4oc3=O)c2)cs1	26.4% (inactive)	–
O=C(O)C[C@H](Cc1ccccc1Cl)C(=O)O	-0.233% [at 11.4 µM] (inactive)	–
O=C(CSCc1ccccc1Cl)NN1C(=O)c2ccccc2C1=O	-17.7% (inactive)	–
COc1ccc(C(=O)Nc2nc3c(s2)Cc2cc(OC)ccc2-3)cc1	-14.7% (inactive)	–
FC(F)(F)c1ccccc1-c1ccc2ncnc(N3CCOCC3)c2c1	-18.2% (inactive)	–
O=C(O)[C@H]1C[C@@H](CP(=O)(O)O)CCN1	-19.6% (inactive)	–
CCCC(=O)Nc1nc(-c2ccc3c(c2)CCN3S(C)(=O)=O)cs1	-1.01% (inactive)	–
O=C(CCCc1ccccn1)c1ccccc1	-16.5% [at 11.4 µM] (inactive)	–
CC(=O)Nc1ccc(S(=O)(=O)NC2(C(F)(F)F)NC(=O)N(c3ccc(Cl)cc3)C2=O)cc1 (centres undefined)	5.87% (inactive)	–
COc1ccc2[nH]cc(CCNc3ccnc(-c4ccccc4Cl)n3)c2c1	–	20 µM (active)
O=C(O)CN(CCN(CC(=O)O)CC(=O)O)CC(=O)O.[Mn]	9.26% [at 11.4 µM] (inactive)	–
COc1ccc(-n2c(=O)c(-c3ccc(F)cc3)nc3cncnc32)cc1	-3.89% (inactive)	–
O=c1ccc(NS(=O)(=O)c2ccc(Cl)cc2)cn1Cc1ccc(Cl)c(Cl)c1	–	7.94 µM (active)
O=C(O)C1=C/C(=C(/c2ccccc2)c2cc(C(=O)O)c(O)c3ccccc23)c2ccccc2C1=O	14% [at 11.4 µM] (inactive) and -3.21% [at 11.4 µM] (inactive)	–
CN(C1CCCCC1)S(=O)(=O)c1ccc(NC(=S)NC(=O)c2cccs2)cc1	-11.5% (inactive)	–
CN(Cc1ccco1)c1ncncc1-c1cccc(C#N)c1	-15% (inactive)	–
